Source: PubChem BioAssay
Sampled rows, rich in hits. Any-hit rate of the full collection: about 9.2%.
SMN2 splice up: qHTS Assay for Enhancers of SMN2 Splice Variant Expression | HEK293 SMN2-luciferase splicing reporter, luminescence, 30-36 h | Potency, µM (doses to about 46.1 µM), inactives show top-dose activity change, positive = activation, usual class: activators | 210,000 compounds, 2.8% hits | AID 1458, 2008; note: % of control where 0% means no effect; nearly all actives have a fitted effect of over 55% in size
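qHTS luciferase splicing reporter: luminescence rises when SMN2 exon 7 is included in transfected HEK293 cells. Compound exposure lasted 30-36 h at 37C, with 4.5 mM final sodium butyrate as control, followed by a ONE-Glo read.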
Rab9 prom act: qHTS Assay for Rab9 Promoter Activators; 320,000 compounds, 2.8% hits; Huh7 Rab9 promoter-luciferase reporter, luminescence, 24 h; AID 485297, 2010; Potency, µM (titrated, usually from 9.22 µM), for inactives: top-dose activation, negative = inhibition, most hits filed as activators; note: % of control where 0% means no effect; nearly all actives have a fitted effect of over 60% in size
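Promoter activation is measured as luciferase luminescence in Huh7 cells stably transfected with a Rab9 promoter–luciferase construct, following 24 h compound exposure at 37 °C and 10 min reagent incubation at ambient temperature.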
FLuc modulator: qHTS profiling assay for firefly luciferase inhibitor/activator using purifed enzyme and Km concentrations of substrates (counterscreen for miR-21 project); AID 588342, 2011; 360,000 compounds, 6.9% hits; Potency, µM (series often up to 57.5 µM), for the others: at the highest dose activity change, negative = inhibition, actives largely listed as inhibitors; purified FLuc, Km substrates, luminescence inhibition;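 note: plate controls were vehicle for no effect and reference inhibitor for full effect; nearly all actives have a fitted effect of over 55% in size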
Target sequence (P08659 whole entry, looked up): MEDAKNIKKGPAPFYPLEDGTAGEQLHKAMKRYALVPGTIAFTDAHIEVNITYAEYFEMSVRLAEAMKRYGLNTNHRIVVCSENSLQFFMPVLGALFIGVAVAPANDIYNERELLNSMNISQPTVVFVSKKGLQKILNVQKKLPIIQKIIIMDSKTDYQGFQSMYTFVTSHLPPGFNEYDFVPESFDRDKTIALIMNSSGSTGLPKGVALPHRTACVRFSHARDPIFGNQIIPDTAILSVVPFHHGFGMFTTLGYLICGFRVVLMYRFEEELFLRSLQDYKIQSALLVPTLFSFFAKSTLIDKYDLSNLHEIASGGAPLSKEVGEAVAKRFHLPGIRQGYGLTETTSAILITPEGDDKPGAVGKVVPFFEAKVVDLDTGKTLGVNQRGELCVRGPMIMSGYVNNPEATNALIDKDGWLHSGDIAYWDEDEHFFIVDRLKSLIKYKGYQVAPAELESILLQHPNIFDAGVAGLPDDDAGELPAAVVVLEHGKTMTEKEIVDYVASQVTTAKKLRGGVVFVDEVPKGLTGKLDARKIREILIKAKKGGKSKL
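Biochemical qHTS of compounds, final roughly 60 µM downward over six points, against 10 nM purified firefly luciferase using Km concentrations of substrates (10 uM D-luciferin, 10 uM ATP) in Tris acetate pH 7.5 buffer; luminescence output.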
ELG1 genotoxic: qHTS screen for small molecules that induce genotoxicity in human embryonic kidney (HEK293T) cells expressing luciferase-tagged ELG1 | HEK293T ELG1-luciferase reporter, luminescence, 16 h | Potency, µM (highest dose often 46 µM), for inactives: top-dose activity change, positive = activation, most hits filed as activators | 330,000 compounds, 1.3% hits; note: % of control where 0% means no effect; nearly all actives have a fitted effect of over 60% in size
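DMSO vehicle served as control against compound-treated ELG1-luciferase HEK293T cells; exposure lasted 16 hr at 37 °C and 5% CO2, followed by ONE-Glo luminescence detection after 30 min.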
NPC1 prom act: qHTS Assay for NPC1 Promoter Activators; Huh7 NPC1 promoter luciferase reporter, 24 h; 320,000 compounds, 2.4% hits; Potency, µM (top dose mostly 9.22 µM), inactives show at the highest dose activation, hits mostly activators; note: % of control where 0% means no effect; nearly all actives have a fitted effect of over 60% in size
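Quantitative HTS used a cell-based reporter: Huh7 cells stably bearing the NPC1 promoter upstream of luciferase were treated with compounds for 24 h, and promoter activation was read as luminescence.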
ELG1 repair inh: qHTS screen for small molecules that inhibit ELG1-dependent DNA repair in human embryonic kidney (HEK293T) cells expressing luciferase-tagged ELG1; HEK293T ELG1-luciferase reporter, luminescence, 16 h; DNA damage induced by 5-fluorouridine; Potency, µM (doses to about 46.1 µM), for inactives: at the highest dose activity change, negative = inhibition, actives largely listed as inhibitors; 330,000 compounds, 2.3% hits; AID 504467, 2011; note: % is set by controls: 0 for no effect and ±100 for the full control effect; nearly all actives have a fitted effect of over 55% in size
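Reporter activity after DNA damage by 5-fluorouridine is monitored. Compound-treated cells incubate 16 hr at 37 °C, then ONE-Glo is added for 30 min before luminescence reading.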
An asterisk follows results filed as active; ? = inconclusive; / = no result given; [ ] = another dose, or the depositor's remark. Calls come from the whole dose curve; as a rule, active = well fitted curve in the direction sought with a large enough effect; inconclusive = small, poorly fitted or top-dose-only effect, or another doubt; inactive = no such curve, though single readings can be large; an effect the other way counts as inactive or inconclusive. Potency is the fitted concentration of half-maximal effect.

SMILES	SMN2 splice up	Rab9 prom act	FLuc modulator	ELG1 genotoxic	NPC1 prom act	ELG1 repair inh
CCN1CCN(C(=O)c2cc3cc([N+](=O)[O-])ccc3oc2=O)CC1	8%	-6%	-1%	6%	1%	11%
CN1CCN(c2ccc(-c3cc(O)c4ncccc4c3)cc2)CC1	/	?	6µM*	/	12%	/
COc1ccccc1OCCn1c(NC(=O)c2ccccc2Cl)nc2ccccc21	-4%	/	-17%	/	/	/
CCOC(=O)c1ccc(NC(=O)CN2c3ccccc3S(=O)(=O)c3ccccc32)cc1	/	/	-1%	/	/	/
CCN(CC)c1ccc(NC(=S)NC(=O)c2cccs2)cc1	/	0.56µM*	15µM*	8%	?	?
COc1ccc(C(=O)Nc2nc(-c3nnn(-c4ccc(C(C)C)cc4)c3C)ns2)cc1	/	/	-3%	/	/	/
Cc1c(Cl)cccc1NC(=O)c1ccc2nc(C(C)C)oc2c1	/	/	-1%	/	/	/
CCc1ccc(NC(=O)CSC2=Nc3ccccc3C3=NC(CCC(=O)NCc4ccccc4)C(=O)N23)cc1 (stereo not given)	/	/	0%	/	/	/
CCOC(=O)c1cc(-c2ccc3c(c2)OCCO3)n[nH]1	/	1.6µM*	2.4µM*	?	3.2µM*	?
Cc1sc2ncn(/N=C/c3ccco3)c(=O)c2c1C	/	?	11µM*	?	27%	29%
CCOc1ccc(N=Nc2c(N)[nH][nH]c2=O)cc1	?	?	11µM*	?	?	?
NC(=O)c1c(NC(=O)c2ccccc2)sc2c1CCc1ccccc1-2	?	3.5µM*	2.1µM*	6.5µM*	4.5µM*	?
N/C(=N\OC(=O)C12CC3CC(CC(C3)C1)C2)c1ccccn1	23%	20%	7.6µM*	?	17%	?
Cc1nn(-c2ccccc2)c(C)c1/C=N/NC(=O)c1cnccn1	/	9%	?	7%	12%	23%
COc1cccc(/C(C)=N/N=C(\C)c2cccc(OC)c2)c1	/	3.2µM*	6.7µM*	?	?	?
C=CCc1ccc(OC(=O)c2ccccc2)c(OC)c1	-5%	-2%	6.7µM*	2%	-4%	-12%
[O-]/[N+](=C\c1cccc(Br)c1)c1ccccc1	27%	19%	24µM*	15%	2%	-2%
CCc1c(-c2ccccc2)nc2ccccc2c1C(=O)NCCc1ccccc1	/	/	-14%	/	/	/
Cc1nc(/C=C/c2ccccc2)cc(/C=C/c2ccccc2)n1	24%	2%	19µM*	?	1%	18%
COc1cc(-c2noc(-c3cc(C(C)C)[nH]n3)n2)cc(OC)c1OC	/	/	-2%	/	/	/
O=S(=O)(c1ccccc1)N1CCC(O)(CSc2ccccc2)CC1	-65%	-11%	-5%	-7%	-14%	8.2µM*
Cc1ccc(-c2csc(N=C(N)N)n2)c(C)c1	/	13%	?	5%	12%	0%
Cc1ccc(C)c(N2CCN(C(=O)Nc3ccc4c(c3)N(C)C(=O)CS4)CC2)c1	/	-17%	?	-11%	-22%	6.5µM*
C=CCOn1c(C)c(C(C)=O)c2c3no[n+]([O-])c3ccc21	0%	-5%	0%	-12%	1%	?
CCOc1ccc(-c2c(C)nn3c(C)c(C(=O)Nc4cccc(Cl)c4C)cnc23)cc1OCC	/	/	-1%	/	/	/
SMILES	SMN2 splice up	Rab9 prom act	FLuc modulator	ELG1 genotoxic	NPC1 prom act	ELG1 repair inh
Nc1c(C(=O)c2cccs2)oc2ccccc12	?	27%	15µM*	18%	?	?
COc1cccc(C(=O)c2cn(CC(=O)Nc3cccc(C)c3C)c3nc(C)ccc3c2=O)c1	/	/	2%	/	/	/
CCOC(=O)CCc1c(C)c2ccc(OCC)c(C)c2oc1=O	-6%	-8%	12µM*	10%	2%	?
CCC1OC(=O)C(C)[C@@H](O[C@H]2C[C@@](C)(OC)C(O)C(C)O2)C(C)[C@@H](O[C@@H]2OC(C)CC(N(C)C)C2O)[C@](C)(O)CC(C)/C(=N\OCOCCOC)[C@H](C)C(O)[C@]1(C)O (stereo not given in full)	1%	/	/	/	/	/
CCOc1ccc(-c2cc(N3C(=O)Nc4ccccc4N3O)on2)cc1	16%	16%	2.4µM*	2%	15%	?
CCc1nnc(NC(=O)c2csc3c2CCC(C)C3)s1 (stereo not given)	?	2µM*	-8%	?	?	?
CCc1cc(C(=O)Nc2ccccc2)cs1	35%	2.2µM*	-17%[2.3 µM]	?	-9%	?
Cc1ccc(-n2nnnc2CNC(=O)C(C)(C)C)cc1C	/	/	-2%	/	/	/
COc1ccc(CCN(C)C(=O)COc2cccc(-n3cnnn3)c2)cc1OC	/	/	/	5%	/	8%
Cc1ccc2nc(-c3ccc(NC(=O)CSc4nc(N)cc(=O)[nH]4)cc3)sc2c1	/	2.8µM*	3.4µM*	?	2.8µM*	?
COc1ccc(Cc2nnc(SCC(=O)c3c(N)n(C4CC4)c(=O)[nH]c3=O)o2)cc1	/	-2%	4%	7%	-6%	22%
Cc1cccc(/C=N/NC(=O)c2ccc(F)cc2)n1	/	27%	12µM*	17%	22%	?
CCOC(=O)N1CCN(C(=O)CSCC(=O)Nc2nc(-c3ccc4c(c3)OCO4)cs2)CC1	/	?	?	5%	?	?
O=C(/C=C/c1cn(-c2ccccc2)nc1-c1cccnc1)N1CCCCC1	3%	10%	15µM*	-4%	0%	-28%
N#Cc1c(NC(=O)c2ccncc2)sc2c1CCC2	?	18%	13µM*	20%	14%	34%
Cc1ccc(NC(=O)CCNC(=O)c2ccc(Br)cc2)cc1S(=O)(=O)N1CCCCCC1	/	1%	2%	-8%	2%	?
O=C(CSc1nnnn1C1CCCCC1)Nc1cccc(NC(=O)c2ccco2)c1	-1%	-9%	17µM*	-3%	-1%	?
CC(=O)n1cc(/C=N/NC(N)=S)c2ccccc21	?	-1%	0%	18%	0%	19%
O=C(CCC1N=C2c3ccccc3N=C(SCc3ccc(F)cc3)N2C1=O)NCc1ccc(F)cc1 (stereo not given)	/	/	1%	/	/	/
